# PubChem BioAssay (NCATS)
# Unmarked numbers belong to inactive results. Records with an inconclusive call do not appear. A call without a number means that no potency is given here. Calls of active or inactive are those of the source. Unless noted, the call rests on the fitted dose curve; in most records, active means well fitted curve in the direction sought with a large enough effect; inconclusive means small, poorly fitted or top-dose-only effect, or another doubt; inactive means no such curve, though single readings can be large; an effect the other way counts as inactive or inconclusive. Where a SMILES comes first, the peptide text is derived from it. [ ]: non-standard residue; d: D form. pGlu = O=C1CC[C@@H](C(=O)O)N1; Thz = O=C(O)[C@@H]1CSCN1
# Experiments:
# [1] = P-glycoprotein substrates identified in KB-8-5-11 adenocarcinoma cell line, qHTS therapeutic library screen (AID 1346987); further: nearly all actives have a fitted effect of over 65% in size
# Method in brief: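 Human cervical adenocarcinoma KB-8-5-11 cells, selected in colchicine to over-express P-gp and assayed without it, were exposed for 72 h to titrated compounds. An ATP-based luminescent viability signal gave AC50.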
# [2] = P-glycoprotein substrates identified in KB-3-1 adenocarcinoma cell line, qHTS therapeutic library screen (AID 1346986); further: nearly all actives have a fitted effect of over 60% in size
# Method in brief: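 Viability by CellTiter-Glo after 72 h compound exposure at 37 degree C, 5% CO2. Cytotoxic call: curve class -1.1 to -2.4, maximum response >50%, AC50 < 10 uM, compared across KB-3-1 and P-gp-overexpressing KB-8-5-11.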
# [3] = NS1 protein of Zika virus - qHTS assay to identify small molecule inhibitors in human HEK 293 cells (AID 1347053); further: series mostly up to about 46 µM; nearly all actives have a fitted effect of over 55% in size
# Method in brief: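 TR-FRET signal from two anti-ZIKV NS1 antibodies quantified NS1 in HEK 293 cells 24 h after MR766 infection at MOI = 0.5; compounds were added 1 h before virus. Uninfected cells and infected cells defined the NS1 normalization range.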
# [4] = qHTS of pediatric cancer cell lines to identify multiple opportunities for drug repurposing: Primary screen for TC32 cells (AID 1347089); further: nearly all actives have a fitted effect of over 60% in size
# Method in brief: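 TC32 cells, 500-1,000/well in growth medium, compound-treated 48 h at 37 °C; viability from CellTiter-Glo luminescence. Primary screen: MIPE 11-point (0.78 nM–46 µM final), NPC 8-point (0.59 nM–46 µM final); confirmatory at 11-point dilutions.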
# [5] = qHTS of pediatric cancer cell lines to identify multiple opportunities for drug repurposing: Primary screen for DAOY cells (AID 1347090); further: series mostly up to about 46 µM; nearly all actives have a fitted effect of over 55% in size
# Method in brief: (§1)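 Viability measured as metabolically active cells via CellTiter-Glo luminescence following 48 hours of compound exposure, 11-point dilutions in confirmatory testing. 500-1,000 cells/well plated 5 hours before dosing; controls were DMSO and 2.3 µM bortezomib.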
# [6] = qHTS of pediatric cancer cell lines to identify multiple opportunities for drug repurposing: Primary screen for SJ-GBM2 cells (AID 1347091)
# Method in brief: as §1
# [7] = qHTS of pediatric cancer cell lines to identify multiple opportunities for drug repurposing: Primary screen for A673 cells (AID 1347092); further: nearly all actives have a fitted effect of over 45% in size
# Method in brief: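 A673 cells (500-1,000 cells/well) were treated 48 hours at 37 degrees C with compounds at 11-point (0.78 nM to 46 µM) or 8-point (0.59 nM to 46 µM) dilutions. Viability read by CellTiter-Glo luminescence; concentration-response curves fitted.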
# [8] = qHTS of pediatric cancer cell lines to identify multiple opportunities for drug repurposing: Primary screen for SK-N-MC cells (AID 1347093); further: series mostly up to about 46 µM
# Method in brief: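 Metabolically active cells were quantified by ATP-dependent luminescence (CellTiter-Glo, 15 min at room temperature) following 48 h treatment. Cells had been plated at 500-1,000 per well and settled for 5 h beforehand.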
# [9] = qHTS of pediatric cancer cell lines to identify multiple opportunities for drug repurposing: Primary screen for BT-37 cells (AID 1347094); further: series mostly up to about 57 µM
# Method in brief: (§2)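 Plated cells (500-1,000 per well, growth media) were allowed to settle for 5 hours, treated with compound dilutions for 48 hours, then lysed with CellTiter-Glo for 15 min at room temperature before luminescence reading.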
# [10] = qHTS of pediatric cancer cell lines to identify multiple opportunities for drug repurposing: Primary screen for NB-EBc1 cells (AID 1347095)
# Method in brief: as §2
# [11] = qHTS of pediatric cancer cell lines to identify multiple opportunities for drug repurposing: Primary screen for U-2 OS cells (AID 1347096); further: nearly all actives have a fitted effect of over 50% in size
# Method in brief: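 Viability after 48 h compound treatment at 37C, 500-1,000 cells/well, read as ATP luminescence with CellTiter-Glo. Primary screens used 11-point (MIPE, 0.78 nM-46 µM) or 8-point (NPC, 0.59 nM-46 µM) final concentrations; follow-up screens used 11-point dilutions.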
# [12] = Identifying Small Molecule Inhibitors of Pancreatic Cancer Stem Cells (A278, Adherent) (AID 1259361); further: nearly all actives have a fitted effect of over 35% in size
# Method in brief: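 Endpoint: ATP-based luminescence, 48 h drug exposure. Bortezomib at 9.2 uM final as full-kill control; DMSO vehicle as negative control; activity normalized between vehicle and cell-free wells.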
# [13] = Natriuretic polypeptide receptor (hNpr1) antagonism - Pilot counterscreen GloSensor control cell line (AID 1347045; calls by dose curve; further: potency means the concentration at half of the fitted maximal effect)
# Method in brief: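 The SNP-driven cGMP luminescence signal (50 uM, 20 min, room temperature) was measured in GloSensor HEK293 control cells. Compounds were tested as a LOPAC titration series and preincubated for 30-50 min.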
# [14] = target: Atrial natriuretic peptide receptor 1 (Homo sapiens) (UniProt P16066); experiment: Natriuretic polypeptide receptor (hNpr1) antagonism - Pilot screen (AID 1347049; calls by dose curve;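 further: agonist-evoked cGMP luminescence read 20 min after hNppA addition; series mostly up to about 58 µM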)
# Atrial natriuretic peptide receptor 1 (Homo sapiens), sequence (P16066 whole entry, looked up): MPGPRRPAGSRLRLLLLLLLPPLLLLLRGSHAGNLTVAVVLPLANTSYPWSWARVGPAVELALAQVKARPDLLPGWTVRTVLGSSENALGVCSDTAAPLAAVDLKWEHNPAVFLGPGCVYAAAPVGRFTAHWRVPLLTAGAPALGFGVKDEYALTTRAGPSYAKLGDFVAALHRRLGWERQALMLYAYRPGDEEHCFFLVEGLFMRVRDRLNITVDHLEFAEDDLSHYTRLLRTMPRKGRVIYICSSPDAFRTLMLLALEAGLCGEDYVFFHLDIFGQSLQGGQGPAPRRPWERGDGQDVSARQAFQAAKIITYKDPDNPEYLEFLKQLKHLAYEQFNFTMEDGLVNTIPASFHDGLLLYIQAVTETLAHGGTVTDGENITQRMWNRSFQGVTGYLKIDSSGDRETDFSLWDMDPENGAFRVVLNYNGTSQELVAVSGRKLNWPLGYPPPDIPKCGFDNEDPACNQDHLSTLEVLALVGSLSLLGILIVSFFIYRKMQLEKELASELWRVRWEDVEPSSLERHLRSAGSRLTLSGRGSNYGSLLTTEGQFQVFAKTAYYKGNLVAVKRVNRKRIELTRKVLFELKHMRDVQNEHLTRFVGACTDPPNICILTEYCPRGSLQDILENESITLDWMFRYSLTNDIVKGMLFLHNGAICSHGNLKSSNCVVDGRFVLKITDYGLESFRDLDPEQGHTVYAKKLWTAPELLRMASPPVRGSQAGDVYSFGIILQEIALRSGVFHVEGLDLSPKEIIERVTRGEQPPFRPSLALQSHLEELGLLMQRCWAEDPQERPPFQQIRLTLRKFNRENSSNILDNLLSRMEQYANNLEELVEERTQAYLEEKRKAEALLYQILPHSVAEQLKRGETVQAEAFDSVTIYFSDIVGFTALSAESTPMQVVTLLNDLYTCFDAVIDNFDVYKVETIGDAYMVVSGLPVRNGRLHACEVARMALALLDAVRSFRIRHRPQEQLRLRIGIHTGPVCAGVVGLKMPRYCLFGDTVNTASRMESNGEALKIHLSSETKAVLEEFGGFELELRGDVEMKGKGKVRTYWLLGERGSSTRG
# Method in brief: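 cGMP-sensor HEK293/hNpr1 cells, 1500/well, plated overnight at 37C. 2% GloSensor reagent, 2 h RT. Compound (23 nL pin transfer) 30 min RT, baseline luminescence pre-read. 0.1 nM hNppA, 20 min RT, post-read.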
# [15] = target: Atrial natriuretic peptide receptor 2 (Homo sapiens) (UniProt P20594); experiment: Natriuretic polypeptide receptor (hNpr2) antagonism - Pilot subtype selectivity assay (AID 1347050; calls by dose curve)
# Atrial natriuretic peptide receptor 2 (Homo sapiens), sequence (P20594 whole entry, looked up): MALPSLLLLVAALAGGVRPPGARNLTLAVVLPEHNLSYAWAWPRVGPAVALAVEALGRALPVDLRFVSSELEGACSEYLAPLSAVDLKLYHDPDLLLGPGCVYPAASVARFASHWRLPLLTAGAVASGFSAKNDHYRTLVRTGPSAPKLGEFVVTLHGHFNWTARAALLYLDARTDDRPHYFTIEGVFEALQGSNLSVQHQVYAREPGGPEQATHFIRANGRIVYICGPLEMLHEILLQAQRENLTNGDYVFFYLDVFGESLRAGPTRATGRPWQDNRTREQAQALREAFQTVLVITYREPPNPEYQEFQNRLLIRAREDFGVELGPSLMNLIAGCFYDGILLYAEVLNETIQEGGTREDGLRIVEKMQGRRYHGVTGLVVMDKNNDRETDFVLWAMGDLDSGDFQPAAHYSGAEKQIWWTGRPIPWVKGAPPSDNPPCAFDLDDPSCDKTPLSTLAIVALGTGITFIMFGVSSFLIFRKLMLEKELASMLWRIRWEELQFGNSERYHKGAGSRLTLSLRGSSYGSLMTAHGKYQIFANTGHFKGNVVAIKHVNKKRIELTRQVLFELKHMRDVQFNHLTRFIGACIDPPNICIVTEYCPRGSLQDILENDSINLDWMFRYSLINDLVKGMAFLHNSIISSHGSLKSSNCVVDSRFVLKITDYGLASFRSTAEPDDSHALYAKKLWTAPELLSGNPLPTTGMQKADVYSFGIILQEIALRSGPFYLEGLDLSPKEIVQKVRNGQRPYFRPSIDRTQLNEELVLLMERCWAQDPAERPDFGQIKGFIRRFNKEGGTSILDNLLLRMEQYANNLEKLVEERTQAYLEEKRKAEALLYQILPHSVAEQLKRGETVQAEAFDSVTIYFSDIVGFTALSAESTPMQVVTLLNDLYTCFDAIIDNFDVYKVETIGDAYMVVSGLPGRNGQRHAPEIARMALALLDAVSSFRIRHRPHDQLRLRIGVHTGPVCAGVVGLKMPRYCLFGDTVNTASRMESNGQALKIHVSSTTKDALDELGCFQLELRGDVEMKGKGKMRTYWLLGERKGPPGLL
# Method in brief: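 Luminescence from a genetically encoded cGMP luciferase biosensor in hNpr2-expressing HEK293 cells is read before and 20 min after adding 1 nM hNppC. Test compounds, in interplate 1:5 titrations, are added 30-50 min ahead of the agonist.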
# [16] = target: T1, Tyrosine-protein phosphatase non-receptor type substrate 1 (Homo sapiens) + Leukocyte surface antigen CD47 (Homo sapiens) (UniProt P78324+Q08722); experiment: CD47-SIRPalpha protein protein interaction - LANCE assay qHTS validation (AID 1347057; active means well fitted curve in the direction sought with a large enough effect in the signal ratio, with a control signal flat, not every such curve was filed as active; the % refers to the signal ratio; further: series mostly up to about 38 µM)
# T1 sequence (P78324 whole entry, looked up, the tested form may be a part): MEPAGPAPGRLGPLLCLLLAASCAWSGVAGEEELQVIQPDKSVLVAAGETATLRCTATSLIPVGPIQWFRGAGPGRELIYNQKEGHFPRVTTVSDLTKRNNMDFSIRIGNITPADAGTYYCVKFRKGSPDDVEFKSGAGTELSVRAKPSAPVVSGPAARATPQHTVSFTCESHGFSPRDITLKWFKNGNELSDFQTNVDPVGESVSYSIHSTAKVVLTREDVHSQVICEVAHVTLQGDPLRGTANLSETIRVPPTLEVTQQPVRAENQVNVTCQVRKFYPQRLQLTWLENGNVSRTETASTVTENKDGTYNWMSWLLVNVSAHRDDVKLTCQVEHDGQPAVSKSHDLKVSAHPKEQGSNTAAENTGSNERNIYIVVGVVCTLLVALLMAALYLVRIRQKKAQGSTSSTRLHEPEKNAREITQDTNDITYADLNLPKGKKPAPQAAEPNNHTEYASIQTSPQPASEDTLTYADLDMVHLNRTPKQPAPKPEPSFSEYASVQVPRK
# T1 sequence (Q08722 whole entry, looked up, the tested form may be a part): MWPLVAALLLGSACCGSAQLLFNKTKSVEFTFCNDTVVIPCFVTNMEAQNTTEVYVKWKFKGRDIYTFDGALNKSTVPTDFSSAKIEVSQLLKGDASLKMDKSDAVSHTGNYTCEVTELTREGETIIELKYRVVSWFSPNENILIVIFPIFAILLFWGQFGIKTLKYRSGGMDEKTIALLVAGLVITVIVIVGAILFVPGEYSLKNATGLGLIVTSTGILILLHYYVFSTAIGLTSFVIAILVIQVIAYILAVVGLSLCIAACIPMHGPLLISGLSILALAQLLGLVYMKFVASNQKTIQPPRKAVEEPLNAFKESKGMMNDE
# Method in brief: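 Inhibition of soluble CD47/SIRPalpha ectodomain association by titrated compounds, measured as 665/615 nm time-resolved FRET ratio after sequential 30 min room-temperature incubations.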
# [17] = target: T1, Tyrosine-protein phosphatase non-receptor type substrate 1 (Homo sapiens) + Leukocyte surface antigen CD47 (Homo sapiens); experiment: CD47-SIRPalpha protein protein interaction - HTRF assay qHTS validation (AID 1347058; active means well fitted curve in the direction sought with a large enough effect in the signal ratio, not every such curve was filed as active; the % refers to the signal ratio; further: series mostly up to about 38 µM)
# Method in brief: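 Soluble extracellular domains (6His-CD47, Avi-tag-biotinylated SIRPalpha) in PBS pH 7.4 with 0.05% IGEPAL CA-630. Compounds were preincubated 30 min at RT with CD47 and anti-His-Eu, then SIRPalpha and SAV-XL665 were added. TR-FRET 665/615 ratio.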
# [18] = target: Parathyroid hormone/parathyroid hormone-related peptide receptor (Homo sapiens) (UniProt Q03431); experiment: qHTS for PTHR1 Agonists: Optimization Screen against the NCGC LOPAC library (AID 1347079);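 further: GloSensor cAMP luminescence in HEK-293 GP2 cells expressing human PTHR1 with IBMX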
# Parathyroid hormone/parathyroid hormone-related peptide receptor (Homo sapiens), sequence (Q03431 whole entry, looked up): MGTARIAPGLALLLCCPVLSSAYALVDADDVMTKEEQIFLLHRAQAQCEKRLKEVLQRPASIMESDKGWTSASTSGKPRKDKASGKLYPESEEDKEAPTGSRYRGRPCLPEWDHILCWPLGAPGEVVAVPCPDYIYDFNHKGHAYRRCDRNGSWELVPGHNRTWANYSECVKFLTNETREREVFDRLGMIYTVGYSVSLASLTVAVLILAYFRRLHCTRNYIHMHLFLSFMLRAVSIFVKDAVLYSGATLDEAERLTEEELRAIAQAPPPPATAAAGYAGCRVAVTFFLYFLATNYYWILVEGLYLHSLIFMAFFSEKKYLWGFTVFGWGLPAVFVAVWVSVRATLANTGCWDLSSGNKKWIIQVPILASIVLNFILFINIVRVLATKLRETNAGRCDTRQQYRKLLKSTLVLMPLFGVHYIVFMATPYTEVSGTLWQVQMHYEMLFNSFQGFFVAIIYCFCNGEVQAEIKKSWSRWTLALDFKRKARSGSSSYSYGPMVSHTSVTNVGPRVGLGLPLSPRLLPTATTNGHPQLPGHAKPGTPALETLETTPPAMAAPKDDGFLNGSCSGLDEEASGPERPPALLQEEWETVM
# Method in brief: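 Signal increase flags agonism. GP2 cells, derived from HEK-293, express human PTHR1 and a GloSensor cAMP construct.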
# [19] = target: T1, Tyrosine-protein phosphatase non-receptor type substrate 1 (Homo sapiens) + Leukocyte surface antigen CD47 (Homo sapiens); experiment: CD47-SIRPalpha protein protein interaction - Alpha assay qHTS validation (AID 1347059);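 further: bead proximity luminescence from CD47 binding SIRPalpha after compound preincubation with SIRPalpha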
# Method in brief: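 SIRPalpha-biotin 25 nM + cpd, 30 min RT, dark; add CD47-His 12.5 nM, 30 min; add Ni-NTA/SAV beads 10 ug/mL, 30 min; AlphaScreen. Buffer PBS pH 7.4 + 0.05% IGEPAL CA-630. Non-biotinylated SIRPalpha as control inhibitor.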
compound,measurement,setting,value
C[S+](CC[C@H](N)C(=O)O)C[C@H]1O[C@@H](n2cnc3c(N)ncnc32)[C@H](O)[C@@H]1O (some centres not stated),Potency,[1],inactive
CC[C@H]1OC(=O)[C@H](C)[C@@H](O[C@H]2C[C@@](C)(OC)[C@@H](O)[C@H](C)O2)[C@H](C)[C@@H](O[C@@H]2O[C@H](C)C[C@H](N(C)C)[C@H]2O)[C@](C)(O)C[C@@H](C)C(=O)[C@H](C)[C@@H](O)[C@]1(C)O,Potency,[1],inactive
O=C1CC[C@@H](C(=O)N2CSC[C@H]2C(=O)O)N1 ([pGlu]-[Thz]-OH),Potency,[2],inactive
same,Potency,[1],inactive
CC(=O)c1ccc(OCC(=O)N2CCCCC2)cc1,Potency,[2],inactive
same,Potency,[1],inactive
same,Potency,[3],inactive
same,Potency,[4],inactive
same,Potency,[5],inactive
same,Potency,[6],inactive
same,Potency,[7],inactive
same,Potency,[8],inactive
same,Potency,[9],inactive
same,Potency,[10],inactive
same,Potency,[11],inactive
CN1CC(=O)N/C1=N/C(=O)Nc1cccc(Cl)c1,outcome,[12],inactive
same,Potency,[1],inactive
same,Potency,[13],inactive
same,Potency,[14],inactive
same,Potency,[15],inactive
same,Potency,[3],inactive
same,Potency,[16],inactive
same,outcome,[17],inactive
same,Potency,[18],inactive
same,Potency,[4],inactive
same,Potency,[5],inactive
same,Potency,[6],inactive
same,Potency,[7],inactive
same,Potency,[8],inactive
same,Potency,[9],inactive
same,Potency,[10],inactive
same,Potency,[11],inactive
CC[C@H]1OC(=O)[C@H](C)C(=O)[C@H](C)[C@@H](O[C@@H]2O[C@H](C)C[C@H](N(C)C)[C@H]2O)[C@](C)(OC)C[C@@H](C)C(=O)[C@H](C)[C@H]2N(CCCCn3cnc(-c4cccnc4)c3)C(=O)O[C@]12C,Potency,[1],inactive
Oc1cc(O)cc(/C=C/c2ccc(O)c(O)c2)c1,Potency,[2],inactive
same,Potency,[13],11.7 µM (active)
same,Potency,[3],inactive
same,Potency,[16],inactive
same,Potency,[18],inactive
COc1cc(CNC(=O)CCCC/C=C/C(C)C)ccc1O,Potency,[2],inactive
same,Potency,[1],inactive
CC(=O)O[C@H]1C[C@@]2(C)[C@@H](C[C@@H](O)[C@H]3[C@@]4(C)CC[C@@H](O)[C@@H](C)[C@@H]4CC[C@@]32C)/C1=C(\CCC=C(C)C)C(=O)O,Potency,[2],inactive
same,Potency,[1],inactive
CC1(C)S[C@@H]2[C@H](NC(=O)[C@H](NC(=O)N3CCN(S(C)(=O)=O)C3=O)c3ccccc3)C(=O)N2[C@H]1C(=O)O,Potency,[2],inactive
same,Potency,[1],inactive
O=[N+]([O-])c1ccc(CNc2nc(NCc3cccc(C(F)(F)F)c3)nc3nc[nH]c23)cc1,Potency,[2],inactive
same,Potency,[1],inactive
same,Potency,[3],inactive
same,Potency,[16],inactive
same,outcome,[17],inactive
COC(=O)[C@H]1[C@H]2C[C@@H]3c4[nH]c5cc(OC)ccc5c4CCN3C[C@H]2C[C@@H](OC(=O)/C=C/c2cc(OC)c(OC)c(OC)c2)[C@@H]1OC,Potency,[2],inactive
same,Potency,[1],inactive
CCNc1nc2c(ncn2[C@H]2C[C@H](O)[C@@H](CO)O2)c(=O)[nH]1,Potency,[2],inactive
same,Potency,[1],inactive
same,Potency,[3],inactive
same,Potency,[16],inactive
same,outcome,[17],inactive
same,Potency,[19],inactive
C[C@H](O)[C@H](O)[C@H]1CNc2nc(N)[nH]c(=O)c2N1,Potency,[2],inactive
same,Potency,[1],inactive
CC1(C)[C@@H](O[C@H]2O[C@H](C(=O)O)[C@@H](O)[C@H](O)[C@H]2O[C@@H]2O[C@H](C(=O)O)[C@@H](O)[C@H](O)[C@H]2O)CC[C@]2(C)[C@H]3C(=O)C=C4[C@@H]5C[C@@](C)(C(=O)O)CC[C@]5(C)CC[C@@]4(C)[C@]3(C)CC[C@@H]12,Potency,[2],inactive
same,Potency,[1],inactive
C=C(Nc1ccc(OCC)cc1)Nc1ccc(OCC)cc1,Potency,[1],inactive
CC1(C)S[C@@H]2[C@H](NC(=O)[C@H](N)c3ccc(O)cc3)C(=O)N2[C@H]1C(=O)O,Potency,[1],inactive
CN1[C@@H]2CC[C@H]1CC(OC(c1ccccc1)c1ccccc1)C2 (some centres not stated),Potency,[2],inactive
same,Potency,[1],inactive
CO[C@H]1C[C@@H]2CC[C@@H](C)[C@@](O)(O2)C(=O)C(=O)N2CCCC[C@H]2C(=O)O[C@H]([C@H](C)C[C@@H]2CC[C@@H](O)[C@H](OC)C2)CC(=O)[C@H](C)C=C(C)[C@@H](O)[C@@H](OC)C(=O)[C@H](C)C[C@H](C)/C=C/C=CC=C1C,Potency,[1],inactive
O=C(O)COc1ccc(C(=O)c2cccs2)c(Cl)c1Cl,Potency,[1],inactive
CN1[C@@H]2CC[C@H]1CC(OC(=O)C(CO)c1ccccc1)C2 (some centres not stated),Potency,[1],inactive
COc1cc(/C=C/C(=O)CC(=O)/C=C/c2ccc(O)c(OC)c2)ccc1O,Potency,[1],inactive
CC1(C)C[C@@H]1C(=O)N/C(=C\CCCCSC[C@H](N)C(=O)O)C(=O)O,Potency,[1],inactive
O=C(O)[C@H](CC(=O)N1C[C@H]2CCCC[C@H]2C1)Cc1ccccc1,Potency,[1],inactive
CC(=O)SCC(CC(=O)c1ccc(C)cc1)C(=O)O (configuration not stated),Potency,[2],inactive
same,Potency,[1],inactive
same,Potency,[3],inactive
same,Potency,[4],inactive
same,Potency,[5],inactive
same,Potency,[6],inactive
same,Potency,[7],inactive
same,Potency,[8],inactive
same,Potency,[9],inactive
same,Potency,[10],inactive
same,Potency,[11],inactive
